# Values without a mark were called inactive. Records with an inconclusive call do not appear. A call without a number means that no potency is given here. Calls of active or inactive are those of the source. Unless noted, the call rests on the fitted dose curve; in most records, active means well fitted curve in the direction sought with a large enough effect in the repeat runs; inconclusive means weak or mixed curves; inactive means no such curve, though single readings can be large; an effect the other way counts as inactive or inconclusive.
# Key:
# [1] = A CellTox Green Cytotoxicity Assay to monitor cytotoxicity in HepG2 cells - 8 hour (AID 1224890); further: nearly all actives have a fitted effect of over 45% in size
# Procedure, shortened: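 Fluorescent DNA-binding dye, 600 HepG2 cells/well, 5 h preincubation then compound in DMSO; same plates read at 0–40 h, 37 C.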
# [2] = qHTS assay to identify small molecule antagonists of the estrogen receptor alpha (ER-alpha) signaling pathway using the BG1 cell line in the presence of 0.1 nM 17-beta-estradiol - cell viability counter screen (AID 1259241); further: nearly all actives have a fitted effect of over 40% in size
# Procedure, shortened: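 Live-cell protease activity (CellTiter-Fluor fluorescence, 30 min) was read in the same wells after VM7Luc4E2 cells had been exposed to compounds with 0.1 nM 17beta-estradiol for 22 hr at 37C.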
# [3] = qHTS assay to identify small molecule antagonists of the androgen receptor (AR) signaling pathway using the MDA cell line in the presence of 0.5 nM R1881 - cell viability counter screen (AID 1259242); further: nearly all actives have a fitted effect of over 45% in size
# Procedure, shortened: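 Human breast carcinoma MDA-kb2 cells, cultured without CO2, receive compounds alongside 0.5 nM (final) R1881 agonist. After 16 hr at 37C, viability is taken as live-cell protease signal.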
# [4] = target: Estrogen receptor (Homo sapiens) (UniProt P03372); experiment: qHTS assay to identify small molecule antagonists of the estrogen receptor alpha (ER-alpha) signaling pathway using the BG1 cell line in the presence of 0.1 nM 17-beta-estradiol (AID 1259244); further: nearly all actives have a fitted effect of over 50% in size
# Procedure, shortened: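 Seeding of stripped-serum-adapted VM7Luc4E2 cells, 24 h attachment, compound transfer, then 0.1 nM final 17beta-estradiol; after 22 h incubation, ONE-Glo reagent and luminescence reading.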
# [5] = qHTS assay to identify small molecule HDAC inhibitors (AID 1259364); further: potency means the concentration at half of the fitted maximal effect;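 further: wild-type HCT-116 cells with endogenous class I/II HDAC activity; nearly all actives have a fitted effect of over 45% in size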; on activity change, negative = inhibition: top concentration of the series differs between compounds
# Procedure, shortened: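 After a 2 hr compound incubation (37C, 5% CO2), HCT-116 cells seeded at 1,500/well the day before received HDAC-Glo reagent; signal read as luminescence after 30 min at room temperature.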
# [6] = qHTS assay to identify small molecule HDAC inhibitors - cell viability counter screen (AID 1259365); further: series mostly up to about 92 µM; nearly all actives have a fitted effect of over 50% in size
# Procedure, shortened: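 HCT-116 (wild type), 1,500 cells/well, overnight 37C/5% CO2; compound in DMSO 2hr; CellTiter-Glo 30min RT; luminescence read.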
# [7] = qHTS assay to identify small molecule agonists of the sonic hedgehog signaling (Shh) pathway - cell viability counter screen (AID 1259366); further: nearly all actives have a fitted effect of over 50% in size; further: potency means the concentration at half of the fitted maximal effect
# Procedure, shortened: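 CellTiter-Fluor fluorescence read-out, 1 hr at 37C, added after 23hr compound exposure. Cells: 3T3 Gli1-Luc, an NIH/3T3 clone with stably integrated Gli1-Luc reporter, plated 4hr before compound.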
# [8] = qHTS assay to identify small molecule antagonists of the sonic hedgehog signaling (Shh) pathway - cell viability counter screen (AID 1259367); further: nearly all actives have a fitted effect of over 55% in size; further: potency means the concentration at half of the fitted maximal effect
# Procedure, shortened: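 Conditioned medium drove Shh signaling in 3T3 Gli1-Luc cells exposed to compounds at 37C and 5% CO2. Viability was determined from CellTiter-Fluor fluorescence, with reagent incubated 1 hr after 23 hr of treatment.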
# [9] = qHTS assay to identify small molecule phospholipidosis (PLD) inducers (AID 1259344; active means well fitted curve in the direction sought with a large enough effect; an effect the other way counts as inactive or inconclusive)
# Procedure, shortened: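 After 4 h attachment on collagen I, HepG2 cells were dosed with compound alongside LipidTOX Red, kept 24 h at 37 C, fixed, and imaged for lamellar phospholipid pits.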
# Chain of Estrogen receptor (Homo sapiens) (P03372 whole entry, looked up): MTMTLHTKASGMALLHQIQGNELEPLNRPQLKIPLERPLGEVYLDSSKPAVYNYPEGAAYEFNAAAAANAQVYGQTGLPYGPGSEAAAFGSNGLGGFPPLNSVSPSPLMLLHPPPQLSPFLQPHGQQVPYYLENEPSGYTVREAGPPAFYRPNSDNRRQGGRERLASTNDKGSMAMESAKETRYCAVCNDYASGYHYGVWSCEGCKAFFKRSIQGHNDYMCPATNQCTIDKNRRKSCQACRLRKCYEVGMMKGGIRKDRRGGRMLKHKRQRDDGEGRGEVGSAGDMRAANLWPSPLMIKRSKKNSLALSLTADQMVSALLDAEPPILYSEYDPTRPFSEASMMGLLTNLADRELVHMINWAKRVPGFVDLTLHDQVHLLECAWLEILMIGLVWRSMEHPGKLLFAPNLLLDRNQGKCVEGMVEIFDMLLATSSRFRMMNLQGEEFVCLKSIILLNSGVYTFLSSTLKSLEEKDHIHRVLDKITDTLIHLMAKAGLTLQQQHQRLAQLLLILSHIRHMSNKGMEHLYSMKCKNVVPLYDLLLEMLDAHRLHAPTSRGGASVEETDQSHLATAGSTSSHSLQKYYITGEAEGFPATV
smiles,measurement,setting,value
CC(C)CC(C)(C)C,Potency,[1],inactive
same,Potency,[2],inactive
same,Potency,[3],inactive
same,Potency,[4],inactive
same,Potency,[5],inactive
same,outcome,[6],inactive
same,Potency,[7],inactive
same,Potency,[8],inactive
CCCCCCCCCCCCCCCCCCCl,cytotoxicity increase,[1],0.0897% [at 6.97 µM]
same,"activity change, negative = cytotoxicity",[2],5.01% [at 8.39 µM]
same,"viability change, negative = cytotoxic",[3],5.37% [at 8.39 µM]
same,"activity change, negative = inhibition",[4],-0.369% [at 8.39 µM]
same,"activity change, negative = inhibition",[5],2.06% [at 8.39 µM]
same,"activity change, negative = cytotoxicity",[6],1.46% [at 8.39 µM]
same,"viability change, negative = cytotoxic",[7],3.36% [at 8.39 µM]
same,"viability change, negative = cytotoxic",[8],0.635% [at 8.39 µM]
CCc1cnc(C(=O)O)c(C(=O)O)c1,Potency,[1],inactive
same,Potency,[2],inactive
same,Potency,[3],inactive
same,Potency,[4],inactive
same,Potency,[5],inactive
same,outcome,[6],inactive
same,Potency,[7],inactive
same,Potency,[8],inactive
CC(C)CCCCCOC(=O)CS,Potency,[1],inactive
same,Potency,[2],inactive
same,Potency,[3],inactive
same,Potency,[4],inactive
same,Potency,[5],inactive
same,outcome,[6],inactive
same,Potency,[7],inactive
same,Potency,[8],inactive
Cc1cc(C)c(C)c(O)c1,Potency,[1],inactive
same,Potency,[2],inactive
same,Potency,[3],inactive
same,Potency,[4],inactive
same,Potency,[5],inactive
same,outcome,[6],inactive
same,Potency,[7],inactive
same,Potency,[8],inactive
O=C1OC(=O)C2CC=CCC12 (stereo not given),Potency,[1],inactive
same,Potency,[2],inactive
same,Potency,[3],inactive
same,Potency,[4],inactive
same,Potency,[5],inactive
same,outcome,[6],inactive
same,Potency,[7],inactive
same,Potency,[8],inactive
CC1(C)CC(=O)CC(C)(C)N1,Potency,[1],inactive
same,Potency,[2],inactive
same,Potency,[3],inactive
same,Potency,[4],inactive
same,Potency,[5],inactive
same,outcome,[6],inactive
same,Potency,[7],inactive
same,Potency,[8],inactive
c1ccc(-c2ccc(-c3ccccc3)cc2)cc1,cytotoxicity increase,[1],-1.41% [at 15.8 µM]
same,"activity change, negative = cytotoxicity",[2],0.519% [at 19 µM]
same,"viability change, negative = cytotoxic",[3],1.4% [at 19 µM]
same,"activity change, negative = inhibition",[4],56.5% [at 19 µM]
same,Potency,[5],4.45 µM (active)
same,"activity change, negative = cytotoxicity",[6],0.606% [at 19 µM]
same,"viability change, negative = cytotoxic",[7],0.865% [at 19 µM]
same,"viability change, negative = cytotoxic",[8],-1.08% [at 19 µM]
C/C(=C\C(C)CC(C)CC(C)C)C1CC(=O)OC1=O (stereo not given),Potency,[1],inactive
same,Potency,[2],inactive
same,Potency,[3],inactive
same,Potency,[4],inactive
same,Potency,[5],inactive
same,outcome,[6],inactive
same,Potency,[7],inactive
same,Potency,[8],inactive
O=C(OCCOCCOCCOC(=O)c1ccccc1)c1ccccc1,Potency,[1],inactive
same,Potency,[2],inactive
same,Potency,[3],inactive
same,Potency,[4],inactive
same,Potency,[5],inactive
same,Potency,[7],inactive
O=C(OCCN1CCOCC1)c1cccnc1Nc1cccc(C(F)(F)F)c1,Potency,[1],inactive
same,Potency,[2],inactive
same,Potency,[3],inactive
same,Potency,[4],inactive
same,Potency,[5],inactive
same,Potency,[7],inactive
same,Potency,[8],inactive
COC(=O)Cc1cccc2ccccc12,Potency,[1],inactive
same,Potency,[2],inactive
same,Potency,[3],inactive
same,Potency,[4],inactive
same,Potency,[5],inactive
same,Potency,[7],inactive
Cc1cc(N)n(-c2ccccc2)n1,Potency,[1],inactive
same,Potency,[2],inactive
same,Potency,[3],inactive
same,Potency,[4],inactive
same,Potency,[5],27.3 µM (active)
same,outcome,[6],inactive
same,Potency,[7],inactive
same,Potency,[8],inactive
C=Cc1ccc(C=C)cc1,Potency,[1],inactive
same,Potency,[2],inactive
same,Potency,[3],inactive
same,Potency,[4],inactive
same,Potency,[5],inactive
same,outcome,[6],inactive
same,Potency,[7],inactive
same,Potency,[8],inactive
CCCCCCC/C=C/C=O,Potency,[1],inactive
same,Potency,[2],inactive
same,Potency,[3],inactive
same,Potency,[4],inactive
same,Potency,[5],inactive
same,outcome,[6],inactive
same,Potency,[7],inactive
same,Potency,[8],inactive
O=C(O)c1c2ccccc2cc2ccccc12,Potency,[1],inactive
same,Potency,[2],inactive
same,Potency,[3],inactive
same,Potency,[4],inactive
same,Potency,[5],inactive
same,outcome,[6],inactive
same,Potency,[7],inactive
same,Potency,[8],inactive
COc1ccc(C(=O)Nc2ccccc2)cc1[N+](=O)[O-],Potency,[1],inactive
same,Potency,[2],inactive
same,Potency,[3],inactive
same,Potency,[4],inactive
same,Potency,[5],24.5 µM (active)
same,outcome,[6],inactive
same,Potency,[7],inactive
same,Potency,[8],inactive
CO[C@@H]1[C@@H](O[C@@H]2O[C@H](C)[C@@H](O[C@H]3C[C@@](C)(O)[C@@H](O)[C@H](C)O3)[C@H](N(C)C)[C@H]2O)[C@@H](CC=O)C[C@@H](C)[C@@H](O[C@@H]2CC[C@H](N(C)C)[C@@H](C)O2)/C=C/C=C/C[C@@H](C)OC(=O)C[C@H]1OC(C)=O,Potency,[1],inactive
same,Potency,[2],inactive
same,Potency,[3],inactive
same,Potency,[4],inactive
same,Potency,[5],inactive
same,outcome,[6],inactive
same,Potency,[7],inactive
same,Potency,[8],inactive
O=c1c2ccccc2oc2ccccc12,Potency,[1],inactive
same,Potency,[2],inactive
same,Potency,[3],inactive
same,Potency,[4],inactive
same,Potency,[5],17.2 µM (active)
same,outcome,[6],inactive
same,Potency,[7],inactive
same,Potency,[8],inactive
CC(O)CN (stereo not given),Potency,[1],inactive
same,Potency,[2],inactive
same,Potency,[3],inactive
same,Potency,[4],inactive
same,Potency,[5],inactive
same,outcome,[6],inactive
same,Potency,[7],inactive
same,Potency,[8],inactive
CCC(CC)C(=O)O,Potency,[1],inactive
same,Potency,[2],inactive
same,Potency,[3],inactive
same,Potency,[4],inactive
same,Potency,[5],inactive
same,outcome,[6],inactive
same,Potency,[7],inactive
same,Potency,[8],inactive
O=C(OCCCCCOC(=O)c1ccccc1)c1ccccc1,Potency,[1],inactive
same,Potency,[2],inactive
same,Potency,[3],inactive
same,Potency,[4],inactive
same,Potency,[5],inactive
same,outcome,[6],inactive
same,Potency,[7],inactive
same,Potency,[8],inactive
C1CCN(CN2CCCCC2)CC1,Potency,[1],inactive
same,Potency,[2],inactive
same,Potency,[3],inactive
same,Potency,[4],inactive
same,Potency,[5],inactive
same,outcome,[6],inactive
same,Potency,[7],inactive
same,Potency,[8],inactive
OCCc1ccncc1,Potency,[1],inactive
same,Potency,[2],inactive
same,Potency,[3],inactive
same,Potency,[4],inactive
same,Potency,[5],inactive
same,outcome,[6],inactive
same,Potency,[7],inactive
same,Potency,[8],inactive
O=Cc1ccc(Cl)c([N+](=O)[O-])c1,Potency,[1],inactive
same,Potency,[2],inactive
same,Potency,[3],inactive
same,Potency,[4],inactive
same,Potency,[5],inactive
same,outcome,[6],inactive
same,Potency,[7],27.3 µM (active)
same,Potency,[8],inactive
OCC(O)c1ccccc1 (stereo not given),Potency,[1],inactive
same,Potency,[2],inactive
same,Potency,[3],inactive
same,Potency,[4],inactive
same,Potency,[5],inactive
same,outcome,[6],inactive
same,Potency,[7],inactive
same,Potency,[8],inactive
C=CCCC,Potency,[1],inactive
same,Potency,[2],inactive
same,Potency,[3],inactive
same,Potency,[5],inactive
same,outcome,[6],inactive
same,Potency,[7],inactive
O=C(O)CCc1nc2ccccc2[nH]1,Potency,[1],inactive
same,Potency,[2],inactive
same,Potency,[3],inactive
same,Potency,[9],inactive
same,Potency,[5],inactive
same,outcome,[6],inactive
same,Potency,[7],inactive
same,Potency,[8],inactive
O=C(Nc1ccccc1)c1cc([N+](=O)[O-])ccc1Cl,Potency,[1],inactive
same,Potency,[2],inactive
same,Potency,[3],inactive
same,Potency,[4],inactive
same,Potency,[5],inactive
same,Potency,[7],61.1 µM (active)
same,Potency,[8],54.5 µM (active)
CCc1ccc(C(=O)C(C)CN2CCCCC2)cc1 (stereo not given),Potency,[1],inactive
same,Potency,[2],inactive
same,Potency,[3],inactive
same,Potency,[9],inactive
same,Potency,[5],inactive
same,outcome,[6],inactive
same,Potency,[7],inactive
same,Potency,[8],inactive
COc1ccc(CN(CCN(C)C)c2ncccn2)cc1,Potency,[1],inactive
same,Potency,[2],inactive
same,Potency,[3],inactive
same,Potency,[9],inactive
same,Potency,[5],inactive
same,Potency,[7],inactive
O=C(O)c1cccnc1Nc1cccc(C(F)(F)F)c1,Potency,[1],inactive
same,Potency,[2],inactive
same,Potency,[3],inactive
same,Potency,[9],inactive
same,outcome,[6],inactive
same,Potency,[7],inactive
same,Potency,[8],inactive

# Reference: PubChem BioAssay (Tox21)
